Source: PubChem
An excerpt weighted towards active compounds, which were near 12% of everything screened.
HP1b chromo inh – HTS for Inhibitors of HP1-beta Chromodomain Interactions with Methylated Histone Tails | Chromobox protein homolog 1 (Homo sapiens), P83916 | AlphaScreen HP1-beta / biotin-H3K9me3 peptide binding | Potency, µM (titrated, usually from 114 µM), without a hit: at the highest dose activity change, negative = inhibition, most hits filed as inhibitors | 390,000 compounds, 0.56% hits | AID 540317, 2011; also: nearly all actives have a fitted effect of over 70% in size
Target sequence (P83916 whole entry, looked up): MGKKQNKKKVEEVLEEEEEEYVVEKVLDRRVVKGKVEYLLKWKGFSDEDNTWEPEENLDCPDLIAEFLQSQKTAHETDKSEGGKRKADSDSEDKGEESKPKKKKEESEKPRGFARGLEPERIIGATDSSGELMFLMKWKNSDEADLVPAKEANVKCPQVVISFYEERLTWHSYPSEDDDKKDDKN
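Compound inhibition of the preformed complex between 50 nM HP1-beta and 50 nM biotinylated H3K9me3 peptide was read by AlphaScreen. Buffer was PBS pH 7.4 with 0.01% Tween-20. Incubations ran 30 min at room temperature, with 10 ug/mL donor/acceptor beads.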
BAZ2B inh – qHTS Assay for Inhibitors of BAZ2B; Potency, µM (series often up to 114 µM), for the others: at the highest dose activity change, negative = inhibition, most hits filed as inhibitors; 360,000 compounds, 4.4% hits; AID 504333, 2011; AlphaScreen BAZ2B-H3K14Ac peptide displacement; Bromodomain adjacent to zinc finger domain protein 2B (Homo sapiens), Q9UIF8; also: % is scaled to controls: 0 for no effect and ±100 for the full control effect; nearly all actives have a fitted effect of over 60% in size
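In this displacement format the biotinylated H3(5-23) peptide acetylated at Lys14 serves as ligand at 50 nM, with BAZ2B at 50 nM in PBS pH 7.4 containing 0.01% Tween-20. Donor and acceptor beads are 10 ug/mL final.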
Sfp PPTase inh – qHTS Assay for Inhibitors of Bacillus subtilis Sfp phosphopantetheinyl transferase (PPTase); 4'-phosphopantetheinyl transferase ffp (Bacillus subtilis), Q9F4F7; Biochemical Sfp PPTase activity, qHTS; Potency, µM, inactives show largest response in the series, negative = inhibition, most hits filed as inhibitors; 310,000 compounds, 3.5% hits;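 also: the enzyme is Sfp with the accession as filed and its product quenches rhodamine fluorescence; 0% = enzyme reaction without inhibitor and -100% = no enzyme wells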
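Sfp 15 nM + cpd, 15 min RT; start w/ rhodamine-CoA 5 uM, BHQ-2-YbbR 12.5 uM (final); 50 mM Hepes pH 7.6, 10 mM MgCl2, 0.01% NP-40, 0.01% BSA; read 525/598 nm at 0 and 30 min.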
PLK1 PBD inh – qHTS for Inhibitors of PLK1-PDB (polo-like kinase 1 - polo-box domain): Primary Screen. Serine/threonine-protein kinase PLK1 (Homo sapiens), P53350. Plk1 PBD binding of FITC phosphopeptide, fluorescence polarization. Potency, µM, without a hit: max response, negative = inhibition, hits mostly inhibitors. 360,000 compounds, 2.8% hits. AID 720504, 2013; also: series mostly up to about 57 µM; % is scaled to controls: 0 for no effect and ±100 for the full control effect; nearly all actives have a fitted effect of over 65% in size
Target sequence (P53350 whole entry, looked up, the tested form may be a part): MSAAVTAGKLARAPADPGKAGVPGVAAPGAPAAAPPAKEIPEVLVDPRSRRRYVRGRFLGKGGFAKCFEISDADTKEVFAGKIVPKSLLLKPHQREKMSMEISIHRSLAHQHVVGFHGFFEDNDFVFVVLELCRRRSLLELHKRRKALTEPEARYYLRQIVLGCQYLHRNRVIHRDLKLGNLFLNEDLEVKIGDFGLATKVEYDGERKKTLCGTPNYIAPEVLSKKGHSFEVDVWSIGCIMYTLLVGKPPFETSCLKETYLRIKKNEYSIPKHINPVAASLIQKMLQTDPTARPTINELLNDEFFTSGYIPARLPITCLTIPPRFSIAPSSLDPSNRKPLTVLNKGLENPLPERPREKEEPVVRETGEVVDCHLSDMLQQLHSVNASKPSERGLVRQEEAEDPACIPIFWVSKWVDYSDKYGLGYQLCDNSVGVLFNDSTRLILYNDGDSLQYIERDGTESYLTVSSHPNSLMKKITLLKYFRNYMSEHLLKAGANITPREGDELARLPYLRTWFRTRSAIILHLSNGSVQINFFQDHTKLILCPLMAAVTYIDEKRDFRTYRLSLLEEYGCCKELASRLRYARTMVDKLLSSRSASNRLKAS
G9a inh – qHTS Assay for Inhibitors of Histone Lysine Methyltransferase G9a; G9a H3K9 monomethylation, AlphaScreen, 2 h; Potency, µM (titrated, usually from 102 µM), for inactives: at the top dose activity, negative = inhibition, hits mostly inhibitors; 350,000 compounds, 8.8% hits; AID 504332, 2011; also: % is scaled to controls: 0 for no effect and ±100 for the full control effect; nearly all actives have a fitted effect of over 75% in size
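Compounds were preincubated with 20 nM G9a for 15 min, after which biotinylated H3K9 peptide (500 nM) and SAM (20 uM) started a 2 h room-temperature reaction. Monomethylated product was quantified by antibody-based AlphaScreen chemiluminescence.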
JMJD2A Tudor – qHTS Assay for Inhibitors of JMJD2A-Tudor Domain; AlphaScreen JMJD2A-Tudor / H3K4me3 peptide binding; Potency, µM (series often up to 114 µM), inactives show at the top dose activity change, negative = inhibition, most hits filed as inhibitors; 390,000 compounds, 4.4% hits; also: % is scaled to controls: 0 for no effect and ±100 for the full control effect; nearly all actives have a fitted effect of over 50% in size
* hit, by the source's call; u = inconclusive; x = no result given; [ ] = dose if it differs, or a comment. Calls follow the shape of the dose curve; as a rule, active = well fitted curve in the direction sought with a large enough effect; inconclusive = small, poorly fitted or top-dose-only effect, or another doubt; inactive = no such curve, though single readings can be large; an effect the other way counts as inactive or inconclusive. Potency is read from the fitted curve at half-maximal effect.

SMILES	HP1b chromo inh	BAZ2B inh	Sfp PPTase inh	PLK1 PBD inh	G9a inh	JMJD2A Tudor
O=C(Nc1ccc2ccccc2c1)C(=O)C1C(=O)Nc2ccccc21 (centres undefined)	x	-2.1%	-12.1%	x	x	x
O=C(CNC(=O)c1ccccc1Cl)OCc1cc(=O)n2nc(C3CC3)sc2n1	51.4%	-16.7%	x	x	8.9%[59 µM]	-1.3%
CCCCC(=O)Nc1ccc(C(=O)NNC(=O)CCCOc2ccc(Cl)cc2Cl)cc1	7.8%	4.2%	3.3%	-14.3%	50.1µM*	-32.2%
O=C(COC(=O)C12CC3CC(CC(C3)C1)C2)NCC1CCCO1 (centres undefined)	32.0%	x	x	x	x	-12.1%
O=C(O)c1ccccc1Nc1cc(Cl)c2nonc2c1[N+](=O)[O-]	32.1%	-32.7%	u	7.52µM*	44.7µM*	-20.5%
Cc1sc(NC(=O)c2ccco2)nc1-c1ccccc1	24.6%	-9.4%	-0.7%	-6.7%	8.7%[12.7 µM]	-15.6%
CC1CCCC(C)N1C(=O)CSc1nc(N)cc(N)n1 (centres undefined)	u	-12.7%	7.0%	-5.9%	13.3%	u
Cc1nc(-n2nc(C)c(CCC(C)C)c2C)sc1C(=O)Nc1cccc(Cl)c1C	31.0%	u	x	x	14.1µM*	-9.6%
CCOC(=O)c1ccc(N2C(=O)c3[nH]nc(-c4ccccc4)c3C2c2ccc(CC)cc2)cc1 (centres undefined)	28.6%	x	x	x	-27.9%[59 µM]	-31.0%
COC(=O)c1ccc(CSc2ccc3nnc(-c4cccnc4)n3n2)o1	x	-14.9%	0.6%	x	25.1µM*	x
Cc1cc(N2CCN(c3ccc(C(F)(F)F)cc3[N+](=O)[O-])CC2)c2ccccc2n1	-26.1%	25.1µM*	70.8µM*	1.0%	x	44.7µM*
COc1ccc(N=Nc2c(N)nn(C)c2N)cc1	79.4µM*	x	x	-0.5%	x	u
COc1ccc(-c2ccc(C(c3c(C)[nH][nH]c3=O)c3c(C)[nH][nH]c3=O)o2)c([N+](=O)[O-])c1	-12.5%	39.8µM*	20µM*	21.2µM*	3.98µM*	u
CC[n+]1ccc(/C=C2\Sc3ccccc3N2CCCS(=O)(=O)[O-])c2ccccc21	u	50.1µM*	-10.5%	-23.3%	x	u
O=C(O)c1ccc(/C=N/NC(=O)c2cc3c(ccc4ccccc43)o2)cc1	30.5%	70.8µM*	-24.9%	u	u	u
CN1CCC(C(=O)C(=O)O)C1=O (centres undefined)	70.8µM*	x	x	-5.8%	x	20µM*
NS(=O)(=O)c1cccc(NC(=O)COC(=O)CCN2C(=O)c3ccccc3C2=O)c1	31.8%	-5.0%	x	-2.4%	-4.7%[59 µM]	1.0%
O=C(Cn1nnc(-c2ccccc2)n1)N/N=C/c1cc([N+](=O)[O-])ccc1O	22.3%	u	-1.0%	-4.7%	-22.0%	u
COc1ccc(Cn2c(C(=O)O)c(CNCCc3cc(OC)ccc3OC)c3ccc(C)cc32)cc1	-1.7%	50.1µM*	x	x	-35.5%[59 µM]	u
Cc1cc(NC(=O)CSc2nnc3c(C)cc4cc5c(cc4n23)OCO5)no1	x	-3.2%	12.7%	x	35.5µM*	x
CCOc1ccc(NC(=O)CN(C)C(=O)c2ccc(=O)[nH]c2)cc1OCC	3.9%	4.9%	-14.4%	-6.9%	33.4%	-14.6%
Cc1c(N=C2C=C(Br)C(=O)C(Br)=C2)c(=O)n(-c2ccccc2)n1C	28.2µM*	20µM*	39.8µM*	6.7µM*	7.08µM*	56.2µM*
Cc1cc(SCC(N)=O)nc(SCC(=O)c2ccccc2)n1	69.0%	2.2%	44.7µM*	u	28.2µM*	-3.8%[57.1 µM]
Cc1cc(C)cc(-n2c3nc4ccccc4nc3c3c(=O)n(Cc4ccco4)cnc32)c1	23.0%	50.1µM*	7.08µM*	-13.8%	u	-24.9%
Cc1ccoc1C(=O)NCCCNC(=O)c1occc1C	u	16.4%	-1.7%	26.7µM*	4.6%[12.7 µM]	u
SMILES	HP1b chromo inh	BAZ2B inh	Sfp PPTase inh	PLK1 PBD inh	G9a inh	JMJD2A Tudor
COc1ccc(C(=O)COC(=O)Cn2nnc3ccccc32)cc1Br	5.0%	-3.0%	-1.2%	-12.0%	7.6%[12.7 µM]	-17.9%
COc1ccc(NC(=O)CCCCCn2nnc3ccccc3c2=O)cc1OC	29.0%	-4.5%	5.7%	2.0%	23.1%	7.7%
Cc1ccc(/C=N/n2c(-c3ccc(Cl)cc3)n[nH]c2=S)o1	35.1%	-11.3%	-4.7%	-13.8%	x	u
C[C@H]1CN([C@@H](C)CO)C(=O)CCCn2nncc2CO[C@H]1CN(C)C(=O)Nc1cccc2ccccc12	x	x	x	-17.2%	x	x
CC(C)c1ccc(OCC(=O)NCCO)cc1	u	0.9%	-4.4%	26.7µM*	12.9%[59 µM]	u
COc1ccc(NC(=O)CSc2nnc(-c3ccccc3C)n2N)cc1	49.1%	-2.2%	-13.8%	21.2µM*	50.1µM*	0.7%
Cc1ccc2c(c1)N(C(=O)CCC(=O)NCc1ccccc1Cl)CC(C)O2 (centres undefined)	37.5%	-15.8%	x	x	-3.9%[59 µM]	-22.8%
CC(=O)N(CCN(C)C)c1nc2cc3c(cc2s1)OCCO3	34.6%	-7.7%	10.7%	-3.4%	x	-9.1%
Cc1ccc(C(=O)Nc2cccc(OCc3cc(=O)n4c5c(sc4n3)CCCC5)c2)cc1	28.8%	2.3%	x	x	16.9%[59 µM]	0.0%
COc1ccc(-c2nnc3ccc(SCC(=O)Nc4cc(C)on4)nn23)cc1	x	x	-15.5%	x	56.2µM*	x
c1ccc(-c2ccc(-c3nccc4ccccc34)[nH]2)cc1	x	u	50.1µM*	x	u	x
Cn1c(=O)c(C(=O)NCC2CCCO2)c(O)c2ccccc21 (centres undefined)	9.0%	-25.6%	23.6%	1.9%	-39.3%	28.2µM*
CC(=O)Nc1ccc(NC(=O)C(C)OC(=O)CCC2CCCC2)cc1 (centres undefined)	12.6%	2.9%	x	-0.7%	35.5µM*	-10.5%
COc1ccc(C(=O)n2nnc3ccccc32)cc1Br	39.5%	u	12.4%	1.5µM*	u	-6.0%
O=C(Nc1nnc(C2=COCCO2)o1)c1ccc(S(=O)(=O)N2CCCC2)cc1	2.4%	x	16.6%	-12.3%	u	50.1µM*
CN(Cc1nc2ccccc2n1C)S(=O)(=O)c1ccc(F)cc1	48.1%	-3.3%	3.9%	-4.0%	10.8%[59 µM]	-12.3%
Cc1ccc(NC(=S)Nc2ccc3nc(-c4ccccn4)c(-c4ccccn4)nc3c2)cc1C	-23.0%	u	-18.1%	-25.2%	7.94µM*	u
COc1ccc(N2CCN(c3oc(COc4ccccc4)nc3C#N)CC2)cc1	u	10µM*	14.1%	-28.0%	10µM*	u
O=c1c2cn[nH]c2[nH]c(=S)n1-c1ccccc1Cl	29.9%	14.1%	56.2µM*	-21.1%	44.7µM*	-14.9%
